Test results taken from ChEMBL document CHEMBL2218924, “A broad activity screen in support of a chemogenomic map for kinase signalling research and drug discovery” (Biochem J, 2013).

Legend:
[1] = biological target: T1, Tyrosine-protein kinase ITK/TSK (Homo sapiens) (UniProt Q08881); conditions: at 10 µM
T1 sequence (whole entry): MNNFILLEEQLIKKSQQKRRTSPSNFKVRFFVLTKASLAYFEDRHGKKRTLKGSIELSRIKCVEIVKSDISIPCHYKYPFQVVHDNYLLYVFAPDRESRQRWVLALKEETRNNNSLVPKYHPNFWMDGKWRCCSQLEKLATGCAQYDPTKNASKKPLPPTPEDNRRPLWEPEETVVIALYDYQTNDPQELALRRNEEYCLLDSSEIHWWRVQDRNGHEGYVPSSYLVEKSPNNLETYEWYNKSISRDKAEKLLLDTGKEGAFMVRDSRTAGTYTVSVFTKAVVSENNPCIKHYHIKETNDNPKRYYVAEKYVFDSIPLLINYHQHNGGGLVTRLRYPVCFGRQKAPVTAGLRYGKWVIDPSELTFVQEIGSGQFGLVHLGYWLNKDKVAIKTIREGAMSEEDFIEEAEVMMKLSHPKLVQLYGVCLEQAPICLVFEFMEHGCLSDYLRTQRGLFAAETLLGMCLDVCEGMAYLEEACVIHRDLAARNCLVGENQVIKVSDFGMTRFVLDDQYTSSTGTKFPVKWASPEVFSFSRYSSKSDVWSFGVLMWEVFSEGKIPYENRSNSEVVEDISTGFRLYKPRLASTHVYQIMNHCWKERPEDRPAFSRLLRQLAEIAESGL

[2] = biological target: Tyrosine-protein kinase JAK2 (Homo sapiens) (UniProt O60674); conditions: at 1 µM
Tyrosine-protein kinase JAK2 (Homo sapiens), sequence (O60674 whole entry): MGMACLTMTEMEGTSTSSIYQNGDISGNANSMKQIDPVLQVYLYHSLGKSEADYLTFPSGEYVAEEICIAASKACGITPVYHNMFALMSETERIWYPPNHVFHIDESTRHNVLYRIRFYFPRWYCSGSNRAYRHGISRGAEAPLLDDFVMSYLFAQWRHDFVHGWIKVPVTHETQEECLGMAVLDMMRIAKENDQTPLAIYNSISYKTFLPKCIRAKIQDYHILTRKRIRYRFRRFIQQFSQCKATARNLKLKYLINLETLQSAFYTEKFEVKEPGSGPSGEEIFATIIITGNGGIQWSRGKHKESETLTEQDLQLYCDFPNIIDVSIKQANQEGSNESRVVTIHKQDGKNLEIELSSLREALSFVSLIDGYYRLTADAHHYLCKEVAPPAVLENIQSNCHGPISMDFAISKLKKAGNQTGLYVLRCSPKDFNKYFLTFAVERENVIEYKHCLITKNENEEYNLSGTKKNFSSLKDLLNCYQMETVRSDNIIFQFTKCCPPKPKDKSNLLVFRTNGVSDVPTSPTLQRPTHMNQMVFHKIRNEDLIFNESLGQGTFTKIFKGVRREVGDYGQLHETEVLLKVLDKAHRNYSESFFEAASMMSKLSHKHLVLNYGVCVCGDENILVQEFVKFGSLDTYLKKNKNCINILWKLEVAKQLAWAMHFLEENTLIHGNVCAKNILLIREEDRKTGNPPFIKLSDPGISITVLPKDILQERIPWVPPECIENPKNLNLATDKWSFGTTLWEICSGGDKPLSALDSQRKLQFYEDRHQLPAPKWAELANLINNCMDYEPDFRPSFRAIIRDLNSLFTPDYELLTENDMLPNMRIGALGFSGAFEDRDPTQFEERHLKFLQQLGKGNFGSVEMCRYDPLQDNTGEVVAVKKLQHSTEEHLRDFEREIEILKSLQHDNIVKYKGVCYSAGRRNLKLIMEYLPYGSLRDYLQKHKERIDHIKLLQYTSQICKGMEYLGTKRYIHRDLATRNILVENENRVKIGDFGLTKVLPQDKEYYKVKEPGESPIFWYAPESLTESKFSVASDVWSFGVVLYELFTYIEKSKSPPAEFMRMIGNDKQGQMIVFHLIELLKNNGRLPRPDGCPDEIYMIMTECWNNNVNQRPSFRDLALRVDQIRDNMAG

[3] = biological target: Tyrosine-protein kinase JAK2 (Homo sapiens) (UniProt O60674); conditions: at 10 µM
[4] = biological target: T2, Tyrosine-protein kinase JAK3 (Homo sapiens) (UniProt P52333); conditions: at 1 µM
T2 sequence (whole entry): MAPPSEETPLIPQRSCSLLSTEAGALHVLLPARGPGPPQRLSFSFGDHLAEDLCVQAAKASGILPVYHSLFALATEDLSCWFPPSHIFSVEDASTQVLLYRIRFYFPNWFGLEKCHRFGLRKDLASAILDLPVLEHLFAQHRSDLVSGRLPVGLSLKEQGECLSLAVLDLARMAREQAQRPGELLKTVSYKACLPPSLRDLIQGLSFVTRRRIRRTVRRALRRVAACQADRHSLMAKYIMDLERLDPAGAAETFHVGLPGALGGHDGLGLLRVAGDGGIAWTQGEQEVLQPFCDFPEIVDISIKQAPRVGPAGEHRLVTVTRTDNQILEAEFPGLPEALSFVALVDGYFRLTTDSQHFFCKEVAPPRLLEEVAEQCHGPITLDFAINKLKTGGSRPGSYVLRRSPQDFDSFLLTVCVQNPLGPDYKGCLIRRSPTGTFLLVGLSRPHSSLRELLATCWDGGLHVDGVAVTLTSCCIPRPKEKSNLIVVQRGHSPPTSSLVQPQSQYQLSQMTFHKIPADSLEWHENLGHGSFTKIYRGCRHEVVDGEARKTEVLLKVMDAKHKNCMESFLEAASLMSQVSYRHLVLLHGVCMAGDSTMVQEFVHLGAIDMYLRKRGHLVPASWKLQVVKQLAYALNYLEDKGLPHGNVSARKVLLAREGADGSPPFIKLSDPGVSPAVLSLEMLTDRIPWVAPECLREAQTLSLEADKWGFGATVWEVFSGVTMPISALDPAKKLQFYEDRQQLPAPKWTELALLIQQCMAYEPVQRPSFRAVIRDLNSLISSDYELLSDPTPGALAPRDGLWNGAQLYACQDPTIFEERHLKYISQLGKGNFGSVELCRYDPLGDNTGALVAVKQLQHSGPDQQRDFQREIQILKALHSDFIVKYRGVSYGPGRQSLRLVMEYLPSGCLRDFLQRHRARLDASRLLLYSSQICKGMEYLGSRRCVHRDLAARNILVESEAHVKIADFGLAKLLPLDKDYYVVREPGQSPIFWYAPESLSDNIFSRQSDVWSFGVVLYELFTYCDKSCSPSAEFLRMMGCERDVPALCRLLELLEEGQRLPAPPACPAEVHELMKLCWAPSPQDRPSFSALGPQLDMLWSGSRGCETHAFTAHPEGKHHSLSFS

[5] = biological target: T2, Tyrosine-protein kinase JAK3 (Homo sapiens); conditions: at 10 µM
[6] = biological target: Mitogen-activated protein kinase 8 (Homo sapiens) (UniProt P45983); conditions: at 1 µM
Mitogen-activated protein kinase 8 (Homo sapiens), sequence (P45983 whole entry): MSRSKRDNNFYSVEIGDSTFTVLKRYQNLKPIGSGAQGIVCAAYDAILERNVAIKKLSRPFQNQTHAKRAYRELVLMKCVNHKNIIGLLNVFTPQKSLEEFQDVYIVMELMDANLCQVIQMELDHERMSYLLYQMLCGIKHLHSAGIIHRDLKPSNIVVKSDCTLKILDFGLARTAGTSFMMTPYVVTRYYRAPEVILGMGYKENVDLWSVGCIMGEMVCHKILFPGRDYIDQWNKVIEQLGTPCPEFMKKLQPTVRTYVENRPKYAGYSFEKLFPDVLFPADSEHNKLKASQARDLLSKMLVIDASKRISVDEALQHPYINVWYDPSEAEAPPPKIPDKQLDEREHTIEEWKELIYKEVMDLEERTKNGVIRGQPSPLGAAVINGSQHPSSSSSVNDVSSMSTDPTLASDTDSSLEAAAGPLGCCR

[7] = biological target: Mitogen-activated protein kinase 8 (Homo sapiens) (UniProt P45983); conditions: at 10 µM
[8] = biological target: Mitogen-activated protein kinase 9 (Homo sapiens) (UniProt P45984); conditions: at 1 µM
Mitogen-activated protein kinase 9 (Homo sapiens), sequence (P45984 whole entry, looked up): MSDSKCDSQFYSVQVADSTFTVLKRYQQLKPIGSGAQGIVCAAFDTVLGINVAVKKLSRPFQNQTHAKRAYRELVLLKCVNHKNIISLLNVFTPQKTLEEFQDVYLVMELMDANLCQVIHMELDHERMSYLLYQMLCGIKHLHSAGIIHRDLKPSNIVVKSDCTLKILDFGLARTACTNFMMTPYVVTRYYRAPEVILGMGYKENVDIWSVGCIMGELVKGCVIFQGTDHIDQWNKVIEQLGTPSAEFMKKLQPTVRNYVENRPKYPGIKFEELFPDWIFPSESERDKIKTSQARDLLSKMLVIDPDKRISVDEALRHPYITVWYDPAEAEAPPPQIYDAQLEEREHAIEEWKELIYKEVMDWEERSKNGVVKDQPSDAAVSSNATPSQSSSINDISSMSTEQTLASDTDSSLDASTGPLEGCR

[9] = biological target: Mitogen-activated protein kinase 9 (Homo sapiens) (UniProt P45984); conditions: at 10 µM
[10] = biological target: Mitogen-activated protein kinase 10 (Homo sapiens) (UniProt P53779); conditions: at 1 µM
Mitogen-activated protein kinase 10 (Homo sapiens), sequence (P53779 whole entry): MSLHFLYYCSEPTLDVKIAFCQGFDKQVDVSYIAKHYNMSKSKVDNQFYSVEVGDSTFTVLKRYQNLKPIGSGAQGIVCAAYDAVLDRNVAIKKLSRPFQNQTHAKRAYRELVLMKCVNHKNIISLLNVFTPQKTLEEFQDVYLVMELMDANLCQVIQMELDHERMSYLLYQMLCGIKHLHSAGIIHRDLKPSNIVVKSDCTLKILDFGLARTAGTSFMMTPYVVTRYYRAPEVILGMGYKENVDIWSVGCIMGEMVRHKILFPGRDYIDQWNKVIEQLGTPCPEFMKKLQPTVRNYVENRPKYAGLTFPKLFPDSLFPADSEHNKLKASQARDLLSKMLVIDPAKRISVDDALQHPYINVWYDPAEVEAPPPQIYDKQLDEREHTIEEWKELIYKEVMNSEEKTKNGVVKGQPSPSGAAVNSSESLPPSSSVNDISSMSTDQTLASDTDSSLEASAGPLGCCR

[11] = biological target: Mitogen-activated protein kinase 10 (Homo sapiens) (UniProt P53779); conditions: at 10 µM
[12] = biological target: Vascular endothelial growth factor receptor 2 (Homo sapiens) (UniProt P35968); conditions: at 1 µM
[13] = biological target: Vascular endothelial growth factor receptor 2 (Homo sapiens) (UniProt P35968); conditions: at 10 µM
[14] = biological target: LIM domain kinase 1 (Homo sapiens) (UniProt P53667); conditions: at 1 µM
LIM domain kinase 1 (Homo sapiens), sequence (P53667 whole entry, looked up, the tested form may be a part): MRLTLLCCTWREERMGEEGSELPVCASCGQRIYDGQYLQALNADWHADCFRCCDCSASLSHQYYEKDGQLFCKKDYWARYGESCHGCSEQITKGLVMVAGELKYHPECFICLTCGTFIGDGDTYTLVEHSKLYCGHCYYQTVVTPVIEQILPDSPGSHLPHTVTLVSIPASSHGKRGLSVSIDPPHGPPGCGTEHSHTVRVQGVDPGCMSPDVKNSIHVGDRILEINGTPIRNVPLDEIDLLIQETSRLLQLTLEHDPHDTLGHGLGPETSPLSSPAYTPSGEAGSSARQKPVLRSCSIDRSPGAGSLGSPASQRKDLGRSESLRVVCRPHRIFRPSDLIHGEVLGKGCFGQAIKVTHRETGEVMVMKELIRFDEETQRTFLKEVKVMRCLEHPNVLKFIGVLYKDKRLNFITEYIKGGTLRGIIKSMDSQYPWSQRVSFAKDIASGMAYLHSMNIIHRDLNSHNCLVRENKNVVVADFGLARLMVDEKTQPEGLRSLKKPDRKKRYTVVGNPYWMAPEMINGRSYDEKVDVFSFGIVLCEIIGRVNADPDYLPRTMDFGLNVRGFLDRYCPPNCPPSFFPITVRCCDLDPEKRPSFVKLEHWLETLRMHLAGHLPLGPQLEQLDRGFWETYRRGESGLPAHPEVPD

[15] = biological target: LIM domain kinase 1 (Homo sapiens) (UniProt P53667); conditions: at 10 µM
[16] = biological target: T3, Serine/threonine-protein kinase STK11 (Homo sapiens) (UniProt Q15831); conditions: at 1 µM
T3 sequence (whole entry): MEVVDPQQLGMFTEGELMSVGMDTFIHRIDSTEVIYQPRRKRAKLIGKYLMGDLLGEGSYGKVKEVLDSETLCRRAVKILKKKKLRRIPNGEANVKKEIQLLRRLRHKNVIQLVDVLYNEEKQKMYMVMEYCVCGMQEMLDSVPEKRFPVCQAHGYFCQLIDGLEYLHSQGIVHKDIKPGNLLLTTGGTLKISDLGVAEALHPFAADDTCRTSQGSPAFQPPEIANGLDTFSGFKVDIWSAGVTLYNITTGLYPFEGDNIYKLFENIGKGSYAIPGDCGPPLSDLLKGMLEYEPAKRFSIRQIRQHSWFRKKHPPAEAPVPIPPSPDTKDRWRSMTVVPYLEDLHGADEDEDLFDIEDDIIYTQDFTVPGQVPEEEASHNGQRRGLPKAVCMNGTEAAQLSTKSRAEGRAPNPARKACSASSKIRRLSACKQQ

[17] = biological target: T3, Serine/threonine-protein kinase STK11 (Homo sapiens); conditions: at 10 µM
[18] = biological target: Serine/threonine-protein kinase 10 (Homo sapiens) (UniProt O94804); conditions: at 1 µM
Serine/threonine-protein kinase 10 (Homo sapiens), sequence (O94804 whole entry, looked up): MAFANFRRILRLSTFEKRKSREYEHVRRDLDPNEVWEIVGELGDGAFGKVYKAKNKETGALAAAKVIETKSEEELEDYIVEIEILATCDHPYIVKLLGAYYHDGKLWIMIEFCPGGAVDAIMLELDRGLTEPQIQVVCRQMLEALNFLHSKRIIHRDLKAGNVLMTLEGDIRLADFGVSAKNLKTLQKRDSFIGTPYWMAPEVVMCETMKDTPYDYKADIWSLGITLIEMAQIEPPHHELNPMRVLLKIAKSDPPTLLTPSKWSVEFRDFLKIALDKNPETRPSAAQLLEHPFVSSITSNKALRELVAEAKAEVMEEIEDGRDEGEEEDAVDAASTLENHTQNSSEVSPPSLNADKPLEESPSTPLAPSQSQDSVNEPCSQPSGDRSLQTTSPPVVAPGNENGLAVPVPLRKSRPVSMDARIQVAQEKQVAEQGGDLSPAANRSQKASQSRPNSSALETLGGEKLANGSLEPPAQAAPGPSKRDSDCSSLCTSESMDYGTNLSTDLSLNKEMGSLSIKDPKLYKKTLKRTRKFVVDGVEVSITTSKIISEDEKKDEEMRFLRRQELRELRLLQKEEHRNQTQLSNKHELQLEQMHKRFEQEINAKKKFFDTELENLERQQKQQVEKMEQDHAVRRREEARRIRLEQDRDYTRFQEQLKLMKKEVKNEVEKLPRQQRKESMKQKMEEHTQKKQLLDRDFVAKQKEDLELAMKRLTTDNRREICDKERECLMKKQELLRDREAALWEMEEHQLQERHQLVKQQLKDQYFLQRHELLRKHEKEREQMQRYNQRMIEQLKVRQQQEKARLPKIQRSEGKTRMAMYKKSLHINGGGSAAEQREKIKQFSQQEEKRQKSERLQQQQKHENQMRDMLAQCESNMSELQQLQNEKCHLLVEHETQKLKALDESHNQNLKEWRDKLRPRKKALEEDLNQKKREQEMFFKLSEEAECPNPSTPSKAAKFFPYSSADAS

[19] = biological target: Serine/threonine-protein kinase 10 (Homo sapiens) (UniProt O94804); conditions: at 10 µM
[20] = biological target: Tyrosine-protein kinase Lck (Homo sapiens) (UniProt P06239); conditions: at 1 µM
Tyrosine-protein kinase Lck (Homo sapiens), sequence (P06239 2-509 limits assumed): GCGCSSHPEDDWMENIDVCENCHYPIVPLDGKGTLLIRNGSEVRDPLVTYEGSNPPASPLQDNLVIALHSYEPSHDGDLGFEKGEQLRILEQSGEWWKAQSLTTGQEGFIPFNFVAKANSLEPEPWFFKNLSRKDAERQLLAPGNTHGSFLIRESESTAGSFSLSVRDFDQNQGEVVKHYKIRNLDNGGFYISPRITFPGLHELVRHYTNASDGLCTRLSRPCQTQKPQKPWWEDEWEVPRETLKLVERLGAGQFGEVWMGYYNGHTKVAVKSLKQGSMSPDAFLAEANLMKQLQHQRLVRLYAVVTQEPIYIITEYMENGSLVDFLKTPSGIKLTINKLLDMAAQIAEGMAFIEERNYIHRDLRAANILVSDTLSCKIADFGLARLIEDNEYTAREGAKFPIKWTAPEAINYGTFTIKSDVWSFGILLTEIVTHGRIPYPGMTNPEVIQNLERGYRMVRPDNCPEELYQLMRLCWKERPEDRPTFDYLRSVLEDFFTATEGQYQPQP

| Compound | residual activity [1] | residual activity [2] | residual activity [3] | residual activity [4] | residual activity [5] | residual activity [6] | residual activity [7] | residual activity [8] | residual activity [9] | residual activity [10] | residual activity [11] | residual activity [12] | residual activity [13] | residual activity [14] | residual activity [15] | residual activity [16] | residual activity [17] | residual activity [18] | residual activity [19] | residual activity [20] |
| --- | --- | --- | --- | --- | --- | --- | --- | --- | --- | --- | --- | --- | --- | --- | --- | --- | --- | --- | --- | --- |
| Cc1ccc(S(=O)(=O)/C=C/C#N)cc1 | 102% | 99% | 103% | 109% | 105% | 115% | 96% | 107% | 112% | 74% | 84% | 101% | 95% | 92% | 92% | 94% | 100% | 109% | 108% | 96% |
| Oc1ccc(Nc2nc(-c3ccc(Cl)cc3)cs2)cc1 | 95% | 106% | 97% | 95% | 122% | 106% | 101% | 101% | 113% | 108% | 115% | 104% | 92% | 102% | 102% | 108% | – | 109% | 107% | 93% |
| Cc1cncc2cccc(S(=O)(=O)N3CCCN(C(=O)CN)C[C@H]3C)c12 | – | – | – | 92% | – | 95% | 82% | – | 79% | 72% | 124% | 99% | 74% | 92% | 51% | 91% | 69% | 54% | 21% | 97% |
